# Results reported in paper PMC7862700, “An all-to-all approach to the identification of sequence-specific readers for epigenetic DNA modifications on cytosine”.
# Columns and labels:
# Test in all cases: DAPPL (digital affinity profiling via proximity ligation, sequencing); 10 mM Tris-HCl pH 7.5, 50 mM NaCl, 1 mM DTT, 4% glycerol, room temperature, 30 min; GST-TFs on glutathione beads, 16-mer random dsDNA library, 0.1% formaldehyde crosslink after washing; high values mean tight binding
# FEV = molecular target: T1, FEV (Homo sapiens, UniProt Q99581 1-238); conditions: protein: recombinant; tags: N-terminal GST; dsDNA, one strand shown
# T1 sequence: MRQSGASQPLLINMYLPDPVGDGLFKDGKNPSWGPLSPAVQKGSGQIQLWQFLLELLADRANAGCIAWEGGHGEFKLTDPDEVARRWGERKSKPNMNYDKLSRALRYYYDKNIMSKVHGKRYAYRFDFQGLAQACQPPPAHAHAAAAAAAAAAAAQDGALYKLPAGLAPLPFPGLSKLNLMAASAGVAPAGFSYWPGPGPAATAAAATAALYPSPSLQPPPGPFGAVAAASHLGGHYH
# Method in brief: (§1)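 Human transcription factors fused to GST were expressed in yeast, captured on glutathione beads, given DNA barcodes and pooled with a GST-only negative control. Pools were incubated with 200 nmole of a 16-mer random double-stranded DNA library in Tris/NaCl/DTT/glycerol buffer at room temperature for 30 min. They were then washed, crosslinked with 0.1% formaldehyde, proximity-ligated (BsaI/T4 ligase, 1 h, 37 °C), PCR-amplified and sequenced on an Illumina NextSeq500. Binding signal is each 6-mer's read frequency for a factor divided by its frequency for the GST control.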
# ETV5 = ETV5 (Homo sapiens, UniProt P41161 1-510); conditions: protein: recombinant; tags: N-terminal GST; dsDNA, one strand shown
# Method in brief: as §1
# HSF1 = HSF1 (Homo sapiens, UniProt Q00613 1-529); conditions: protein: recombinant; tags: N-terminal GST; chain copies: 3; dsDNA, one strand shown
# Method in brief: as §1
# SPIC = molecular target: T2, SPIC (Homo sapiens, UniProt Q8N5J4 1-248); conditions: protein: recombinant; tags: N-terminal GST; dsDNA, one strand shown
# T2 sequence: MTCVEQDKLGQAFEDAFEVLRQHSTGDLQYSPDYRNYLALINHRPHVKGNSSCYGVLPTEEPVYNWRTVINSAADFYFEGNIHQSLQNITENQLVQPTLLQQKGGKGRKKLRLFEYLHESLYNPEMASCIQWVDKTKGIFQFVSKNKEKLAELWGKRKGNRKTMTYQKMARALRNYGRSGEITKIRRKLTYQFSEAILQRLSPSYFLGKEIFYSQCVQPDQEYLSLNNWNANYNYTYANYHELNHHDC
# Method in brief: as §1
# ELF4 = ELF4 (Homo sapiens, UniProt Q99607 1-663); conditions: protein: recombinant; tags: N-terminal GST; dsDNA, one strand shown
# Method in brief: as §1
# ELK4 = molecular target: T3, ELK4 (Homo sapiens, UniProt P28324-2 1-405); conditions: protein: recombinant; tags: N-terminal GST; dsDNA, one strand shown
# T3 sequence: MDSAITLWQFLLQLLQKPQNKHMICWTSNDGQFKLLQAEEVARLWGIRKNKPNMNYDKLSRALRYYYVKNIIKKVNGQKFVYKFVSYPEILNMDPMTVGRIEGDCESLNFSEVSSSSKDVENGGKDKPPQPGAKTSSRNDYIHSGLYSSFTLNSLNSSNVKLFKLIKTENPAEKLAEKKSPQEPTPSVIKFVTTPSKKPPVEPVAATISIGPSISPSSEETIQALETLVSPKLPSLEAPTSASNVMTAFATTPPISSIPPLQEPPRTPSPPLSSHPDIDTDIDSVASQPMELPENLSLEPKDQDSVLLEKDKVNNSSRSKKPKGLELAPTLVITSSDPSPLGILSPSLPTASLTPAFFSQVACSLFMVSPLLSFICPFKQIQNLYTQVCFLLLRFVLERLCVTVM
# Method in brief: as §1
# ETV2 = molecular target: T4, ETV2 (Homo sapiens, UniProt O00321 1-342); conditions: protein: recombinant; tags: N-terminal GST; dsDNA, one strand shown
# T4 sequence: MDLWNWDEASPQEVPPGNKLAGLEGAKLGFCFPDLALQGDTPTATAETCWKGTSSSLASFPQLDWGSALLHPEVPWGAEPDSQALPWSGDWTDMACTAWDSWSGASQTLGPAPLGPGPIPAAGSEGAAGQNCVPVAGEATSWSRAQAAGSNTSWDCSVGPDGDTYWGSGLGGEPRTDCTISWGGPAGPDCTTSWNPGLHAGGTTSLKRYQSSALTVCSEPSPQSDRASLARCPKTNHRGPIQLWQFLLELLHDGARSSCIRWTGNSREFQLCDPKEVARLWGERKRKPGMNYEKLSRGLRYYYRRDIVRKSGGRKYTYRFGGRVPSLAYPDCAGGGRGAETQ
# Method in brief: as §1
# ELF3 = molecular target: T5, ELF3 (Homo sapiens, UniProt P78545 1-371); conditions: protein: recombinant; tags: N-terminal GST; dsDNA, one strand shown
# T5 sequence: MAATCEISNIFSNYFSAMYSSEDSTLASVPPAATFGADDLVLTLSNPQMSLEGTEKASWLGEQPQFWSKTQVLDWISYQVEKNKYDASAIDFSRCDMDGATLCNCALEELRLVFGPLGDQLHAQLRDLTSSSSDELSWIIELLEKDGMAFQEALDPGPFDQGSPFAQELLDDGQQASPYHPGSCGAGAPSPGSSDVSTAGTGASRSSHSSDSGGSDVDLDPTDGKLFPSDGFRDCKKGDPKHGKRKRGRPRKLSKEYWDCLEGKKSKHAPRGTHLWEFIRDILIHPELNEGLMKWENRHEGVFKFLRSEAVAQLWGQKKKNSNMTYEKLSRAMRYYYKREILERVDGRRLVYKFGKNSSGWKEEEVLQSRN
# Method in brief: as §1
# CRX = CRX (Homo sapiens, UniProt O43186 1-299); conditions: protein: recombinant; tags: N-terminal GST; dsDNA, one strand shown
# Method in brief: as §1
# ETV1 = ETV1 (Homo sapiens, UniProt P50549 1-477); conditions: protein: recombinant; tags: N-terminal GST; dsDNA, one strand shown
# Method in brief: as §1
# ERF = molecular target: T6, ERF (Homo sapiens, UniProt P50548 1-548); conditions: protein: recombinant; tags: N-terminal GST; dsDNA, one strand shown
# T6 sequence: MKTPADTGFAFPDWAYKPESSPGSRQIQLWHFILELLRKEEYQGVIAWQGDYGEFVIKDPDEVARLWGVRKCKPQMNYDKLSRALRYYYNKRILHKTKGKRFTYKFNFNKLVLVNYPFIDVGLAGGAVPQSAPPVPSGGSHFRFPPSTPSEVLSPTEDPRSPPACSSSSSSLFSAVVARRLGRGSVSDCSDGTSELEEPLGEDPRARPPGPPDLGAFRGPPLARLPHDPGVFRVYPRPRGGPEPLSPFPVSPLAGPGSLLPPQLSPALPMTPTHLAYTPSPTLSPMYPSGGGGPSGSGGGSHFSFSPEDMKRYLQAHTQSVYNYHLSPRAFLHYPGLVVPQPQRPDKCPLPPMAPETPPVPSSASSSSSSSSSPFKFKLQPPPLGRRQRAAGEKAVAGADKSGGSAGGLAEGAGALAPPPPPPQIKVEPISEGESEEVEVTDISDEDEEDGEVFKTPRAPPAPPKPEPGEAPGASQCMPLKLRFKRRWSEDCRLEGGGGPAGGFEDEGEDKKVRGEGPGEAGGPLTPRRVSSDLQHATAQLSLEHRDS
# Method in brief: as §1
# ETV3L = molecular target: T7, ETV3L (Homo sapiens, UniProt Q6ZN32 1-361); conditions: protein: recombinant; tags: N-terminal GST; dsDNA, one strand shown
# T7 sequence: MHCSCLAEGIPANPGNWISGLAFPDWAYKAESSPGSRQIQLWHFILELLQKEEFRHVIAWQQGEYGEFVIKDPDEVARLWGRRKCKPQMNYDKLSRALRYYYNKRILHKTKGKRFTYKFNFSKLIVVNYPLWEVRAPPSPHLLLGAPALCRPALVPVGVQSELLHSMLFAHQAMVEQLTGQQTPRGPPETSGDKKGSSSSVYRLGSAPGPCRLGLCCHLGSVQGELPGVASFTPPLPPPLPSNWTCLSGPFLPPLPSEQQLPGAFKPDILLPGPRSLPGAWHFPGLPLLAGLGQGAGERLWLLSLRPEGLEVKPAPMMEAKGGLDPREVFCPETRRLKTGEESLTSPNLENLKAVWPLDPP
# Method in brief: as §1
# ETS2 = molecular target: T8, ETS2 (Homo sapiens, UniProt P15036 1-469); conditions: protein: recombinant; tags: N-terminal GST; dsDNA, one strand shown
# T8 sequence: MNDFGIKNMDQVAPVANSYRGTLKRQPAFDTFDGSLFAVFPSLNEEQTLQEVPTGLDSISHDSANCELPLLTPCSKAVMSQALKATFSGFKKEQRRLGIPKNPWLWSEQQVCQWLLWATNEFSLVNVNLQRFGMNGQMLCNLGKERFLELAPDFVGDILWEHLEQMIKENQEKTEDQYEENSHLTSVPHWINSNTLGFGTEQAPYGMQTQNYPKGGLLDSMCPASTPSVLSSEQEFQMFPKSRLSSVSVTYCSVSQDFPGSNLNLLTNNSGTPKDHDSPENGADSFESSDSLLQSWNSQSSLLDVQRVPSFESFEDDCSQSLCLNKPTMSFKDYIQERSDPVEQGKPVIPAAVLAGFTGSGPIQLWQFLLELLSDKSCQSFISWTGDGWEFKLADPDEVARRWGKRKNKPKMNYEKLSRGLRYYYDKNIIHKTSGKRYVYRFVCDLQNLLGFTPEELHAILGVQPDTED
# Method in brief: as §1
# SPDEF = molecular target: T9, SPDEF (Homo sapiens, UniProt O95238 1-335); conditions: protein: recombinant; tags: N-terminal GST; dsDNA, one strand shown
# T9 sequence: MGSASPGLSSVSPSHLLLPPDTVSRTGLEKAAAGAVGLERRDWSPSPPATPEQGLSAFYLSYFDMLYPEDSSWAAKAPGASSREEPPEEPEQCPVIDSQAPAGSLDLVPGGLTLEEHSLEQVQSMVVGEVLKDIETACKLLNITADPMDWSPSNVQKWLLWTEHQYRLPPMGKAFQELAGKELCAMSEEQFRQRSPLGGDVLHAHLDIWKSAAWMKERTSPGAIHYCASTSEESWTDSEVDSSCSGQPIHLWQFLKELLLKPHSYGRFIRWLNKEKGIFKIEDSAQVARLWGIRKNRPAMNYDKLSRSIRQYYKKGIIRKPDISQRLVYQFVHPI
# Method in brief: as §1
# ETV7 = molecular target: T10, ETV7 (Homo sapiens, UniProt Q9Y603 1-341); conditions: protein: recombinant; tags: N-terminal GST; dsDNA, one strand shown
# T10 sequence: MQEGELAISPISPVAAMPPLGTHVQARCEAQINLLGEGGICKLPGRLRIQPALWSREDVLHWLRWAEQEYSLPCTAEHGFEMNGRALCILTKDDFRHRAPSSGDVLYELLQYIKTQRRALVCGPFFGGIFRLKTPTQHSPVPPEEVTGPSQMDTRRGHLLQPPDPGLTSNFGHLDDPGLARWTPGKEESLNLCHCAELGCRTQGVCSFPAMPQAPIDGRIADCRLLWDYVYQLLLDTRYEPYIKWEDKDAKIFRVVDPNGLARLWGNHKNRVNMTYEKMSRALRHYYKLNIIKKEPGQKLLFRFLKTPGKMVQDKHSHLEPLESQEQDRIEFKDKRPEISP
# Method in brief: as §1
# ELF5 = molecular target: T11, ELF5 (Homo sapiens, UniProt Q9UKW6-2 1-255); conditions: protein: recombinant; tags: N-terminal GST; dsDNA, one strand shown
# T11 sequence: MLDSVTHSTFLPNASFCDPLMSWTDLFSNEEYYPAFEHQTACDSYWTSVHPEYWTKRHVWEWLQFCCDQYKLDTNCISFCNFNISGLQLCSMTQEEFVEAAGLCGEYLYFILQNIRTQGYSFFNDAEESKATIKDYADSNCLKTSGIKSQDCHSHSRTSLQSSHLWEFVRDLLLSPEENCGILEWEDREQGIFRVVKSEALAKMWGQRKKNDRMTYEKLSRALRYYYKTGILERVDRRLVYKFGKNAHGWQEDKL
# Method in brief: as §1
# ETV3 = molecular target: T12, ETV3 (Homo sapiens, UniProt P41162-2 1-143); conditions: protein: recombinant; tags: N-terminal GST; dsDNA, one strand shown
# T12 sequence: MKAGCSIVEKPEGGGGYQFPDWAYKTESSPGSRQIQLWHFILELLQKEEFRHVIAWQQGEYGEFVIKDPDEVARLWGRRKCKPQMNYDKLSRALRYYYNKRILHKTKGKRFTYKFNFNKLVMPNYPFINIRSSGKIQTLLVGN
# Method in brief: as §1
# ETV6 = ETV6 (Homo sapiens, UniProt P41212 1-452); conditions: protein: recombinant; tags: N-terminal GST; dsDNA, one strand shown
# Method in brief: as §1
# CRX, sequence (O43186 whole entry): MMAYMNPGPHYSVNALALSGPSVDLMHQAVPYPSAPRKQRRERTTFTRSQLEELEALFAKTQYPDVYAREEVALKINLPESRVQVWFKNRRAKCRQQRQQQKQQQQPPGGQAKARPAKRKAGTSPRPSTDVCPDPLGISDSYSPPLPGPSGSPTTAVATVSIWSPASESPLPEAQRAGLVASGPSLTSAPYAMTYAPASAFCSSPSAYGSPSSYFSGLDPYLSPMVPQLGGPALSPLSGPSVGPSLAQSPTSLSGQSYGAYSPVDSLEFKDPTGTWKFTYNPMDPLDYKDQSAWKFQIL
# ELF4, sequence (Q99607 whole entry): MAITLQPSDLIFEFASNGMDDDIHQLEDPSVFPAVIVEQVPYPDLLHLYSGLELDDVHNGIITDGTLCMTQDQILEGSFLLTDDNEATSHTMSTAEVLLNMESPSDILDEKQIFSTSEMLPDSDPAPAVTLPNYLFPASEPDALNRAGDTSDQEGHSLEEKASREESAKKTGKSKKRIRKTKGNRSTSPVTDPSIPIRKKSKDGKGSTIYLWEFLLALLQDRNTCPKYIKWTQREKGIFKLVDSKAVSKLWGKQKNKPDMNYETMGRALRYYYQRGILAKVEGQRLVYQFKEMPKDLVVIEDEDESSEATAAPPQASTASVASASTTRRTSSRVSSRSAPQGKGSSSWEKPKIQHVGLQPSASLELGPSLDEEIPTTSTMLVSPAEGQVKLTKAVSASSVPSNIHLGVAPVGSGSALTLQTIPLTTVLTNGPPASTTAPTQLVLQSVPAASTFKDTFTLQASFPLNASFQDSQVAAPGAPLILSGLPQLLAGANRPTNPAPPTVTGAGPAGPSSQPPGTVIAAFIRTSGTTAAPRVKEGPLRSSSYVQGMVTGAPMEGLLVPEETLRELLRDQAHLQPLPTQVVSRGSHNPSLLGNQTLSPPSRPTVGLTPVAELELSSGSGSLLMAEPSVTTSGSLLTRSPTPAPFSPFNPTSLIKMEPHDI
# ETV1, sequence (P50549 whole entry): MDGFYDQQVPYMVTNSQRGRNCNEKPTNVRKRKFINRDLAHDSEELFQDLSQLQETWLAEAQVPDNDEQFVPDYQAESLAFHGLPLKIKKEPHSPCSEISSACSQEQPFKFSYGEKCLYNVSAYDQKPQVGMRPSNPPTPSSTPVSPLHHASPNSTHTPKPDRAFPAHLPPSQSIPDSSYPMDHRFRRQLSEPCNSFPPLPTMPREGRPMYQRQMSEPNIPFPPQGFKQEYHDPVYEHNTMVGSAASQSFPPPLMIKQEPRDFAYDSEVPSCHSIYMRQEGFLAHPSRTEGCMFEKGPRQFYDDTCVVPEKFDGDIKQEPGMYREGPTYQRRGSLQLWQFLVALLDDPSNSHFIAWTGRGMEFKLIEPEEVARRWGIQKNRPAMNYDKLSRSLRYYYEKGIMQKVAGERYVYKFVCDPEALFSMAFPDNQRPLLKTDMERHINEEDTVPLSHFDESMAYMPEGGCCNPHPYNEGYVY
# ETV5, sequence (P41161 whole entry): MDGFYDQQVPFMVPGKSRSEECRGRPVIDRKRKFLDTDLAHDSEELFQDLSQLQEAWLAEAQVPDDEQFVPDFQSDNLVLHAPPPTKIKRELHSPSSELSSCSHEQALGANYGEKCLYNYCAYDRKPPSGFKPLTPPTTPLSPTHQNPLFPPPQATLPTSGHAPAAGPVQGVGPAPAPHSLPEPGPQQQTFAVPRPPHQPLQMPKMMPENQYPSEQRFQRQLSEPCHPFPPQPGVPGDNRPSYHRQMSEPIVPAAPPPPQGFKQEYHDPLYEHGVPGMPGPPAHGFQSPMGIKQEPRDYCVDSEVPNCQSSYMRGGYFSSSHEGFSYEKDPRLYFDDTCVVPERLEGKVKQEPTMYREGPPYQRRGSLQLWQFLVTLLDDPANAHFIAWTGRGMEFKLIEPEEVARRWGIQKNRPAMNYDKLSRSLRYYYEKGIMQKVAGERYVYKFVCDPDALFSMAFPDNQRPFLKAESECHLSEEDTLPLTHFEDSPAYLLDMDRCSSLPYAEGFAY
# HSF1, sequence (Q00613 whole entry): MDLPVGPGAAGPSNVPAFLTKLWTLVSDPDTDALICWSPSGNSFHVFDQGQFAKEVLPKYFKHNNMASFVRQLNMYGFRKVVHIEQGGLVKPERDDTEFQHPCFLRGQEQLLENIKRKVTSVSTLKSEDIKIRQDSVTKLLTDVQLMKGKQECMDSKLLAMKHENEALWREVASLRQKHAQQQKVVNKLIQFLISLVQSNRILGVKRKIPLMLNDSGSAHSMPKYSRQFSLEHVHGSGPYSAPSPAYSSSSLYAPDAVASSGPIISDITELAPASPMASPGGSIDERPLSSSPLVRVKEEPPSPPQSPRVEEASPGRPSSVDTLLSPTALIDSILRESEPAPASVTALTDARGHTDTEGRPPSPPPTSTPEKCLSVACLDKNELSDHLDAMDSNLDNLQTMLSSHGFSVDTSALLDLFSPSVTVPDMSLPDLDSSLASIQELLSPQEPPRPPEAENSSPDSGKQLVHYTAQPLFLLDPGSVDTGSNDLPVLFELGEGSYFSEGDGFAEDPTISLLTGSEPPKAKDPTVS
# ETV6, sequence (P41212 whole entry): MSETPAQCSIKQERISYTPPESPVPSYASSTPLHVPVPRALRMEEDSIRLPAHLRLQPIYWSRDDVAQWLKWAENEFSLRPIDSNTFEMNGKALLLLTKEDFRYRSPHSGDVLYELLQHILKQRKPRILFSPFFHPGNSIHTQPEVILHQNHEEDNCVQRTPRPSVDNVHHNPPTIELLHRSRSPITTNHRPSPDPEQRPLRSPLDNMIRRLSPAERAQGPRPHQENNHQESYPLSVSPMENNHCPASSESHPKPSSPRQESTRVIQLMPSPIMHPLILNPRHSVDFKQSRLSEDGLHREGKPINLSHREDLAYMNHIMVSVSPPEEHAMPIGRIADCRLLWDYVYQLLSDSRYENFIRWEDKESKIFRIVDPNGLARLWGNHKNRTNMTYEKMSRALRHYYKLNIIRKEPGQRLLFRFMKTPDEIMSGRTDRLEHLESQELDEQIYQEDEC
sequence,measurement,setting,value
CTTCAT,binding signal,FEV,"1.46 fold enrichment (6-mer frequency, TF over GST control)"
same,binding signal,ETV5,"1.49 fold enrichment (6-mer frequency, TF over GST control)"
same,binding signal,HSF1,"1.34 fold enrichment (6-mer frequency, TF over GST control)"
same,binding signal,SPIC,"1.36 fold enrichment (6-mer frequency, TF over GST control)"
same,binding signal,ELF4,"1.4 fold enrichment (6-mer frequency, TF over GST control)"
same,binding signal,ELK4,"1.53 fold enrichment (6-mer frequency, TF over GST control)"
same,binding signal,ETV2,"1.39 fold enrichment (6-mer frequency, TF over GST control)"
same,binding signal,ELF3,"1.56 fold enrichment (6-mer frequency, TF over GST control)"
same,binding signal,CRX,"1.3 fold enrichment (6-mer frequency, TF over GST control)"
same,binding signal,ETV1,"1.5 fold enrichment (6-mer frequency, TF over GST control)"
same,binding signal,ERF,"1.35 fold enrichment (6-mer frequency, TF over GST control)"
same,binding signal,ETV3L,"1.52 fold enrichment (6-mer frequency, TF over GST control)"
same,binding signal,ETS2,"1.43 fold enrichment (6-mer frequency, TF over GST control)"
same,binding signal,SPDEF,"1.43 fold enrichment (6-mer frequency, TF over GST control)"
same,binding signal,ETV7,"1.46 fold enrichment (6-mer frequency, TF over GST control)"
same,binding signal,ELF5,"1.44 fold enrichment (6-mer frequency, TF over GST control)"
same,binding signal,ETV3,"1.46 fold enrichment (6-mer frequency, TF over GST control)"
same,binding signal,ETV6,"1.33 fold enrichment (6-mer frequency, TF over GST control)"
